Data from PubChem BioAssay AID602468 (The Scripps Research Institute Molecular Screening Center, 2012).
Activity calls are given as the source filed them. How the calls were made is not given here.

System: Neuro-2A
Assay: cysteine-reactive anti-target inhibition count, late-stage follow-up, selectivity assay for PME-1 inhibitor project, gel-based competitive ABPP, fluorescence, MBM, Neuro-2A (AID 602468)
Settings: MBM or Neuro-2A, in situ; series mostly up to 0.25 µM

## CC[C@@]1(c2ccc(C)cc2)C(=O)N(C(=O)OC(C)C)N1C(=O)OC(C)C
  outcome: inactive
